The record followed here is PubChem BioAssay AID588689 (Southern Research Specialized Biocontainment Screening …, 2011).

Out of some 340,000 compounds screened, about 1,000 (0.29%) were called active. Rule as the data show it: inconclusive = inhibition above about 29% without an active follow-up result; inactive = below that. Only a sample is shown. Entries with a potency or affinity are not part of this list.

The target in this assay is Genome polyprotein (Dengue virus type 2 (strain 16681-PDK53)) (UniProt P29991). Put plainly: flavivirus cap methylation enzyme inhibition – biochemical, confirmation dose response, primary screen (AID 588689). Particulars: Dengue-2 NS5 methyltransferase capping enzyme assay, at 25 µM, stronger effect = higher value.
Setting [1] is: measured here: pilot screen replicate inhibition.

As a reminder, the inhibition is the relative decrease from the control value, in per cent. In the case of `COc1cccc(CNC(=O)c2ccc(CS(=O)Cc3ccc(C)cc3)o2)c1` (stereo not given), the inhibition was -4.44% (inactive). On the same count and under the same terms, as for `O=C(Nc1ccc(S(=O)(=O)NCc2ccco2)cc1)c1cccc(F)c1`, the figure is -4.85% (inactive). In the case of `COc1ccc(C2CC(c3ccccc3)=NN2c2ccc(N)cc2)cc1` (stereo not given), the inhibition is -12.8% (inactive).

With `COc1ccc(C2CC(c3ccccc3)=NN2c2ccc(C(N)=O)cc2)cc1` (stereo not given), the inhibition was -4.66% (inactive). For the molecule `N#C/C(=C\c1cccc(Oc2ccc(C(F)(F)F)cc2[N+](=O)[O-])c1)c1nc2ccccc2[nH]1`, the inhibition was -4.47% (inactive). On to `CCN(CC)C(=O)c1ccc(NS(=O)(=O)c2ccc(/C=C/C(=O)O)cc2)cc1`, for which the inhibition is 2.19% (inactive). Consider `CC1=C/C(=C(/c2ccc(O)c(C)c2)c2ccccc2S(=O)(=O)O)C=CC1=O`, for which the inhibition was -1.1% (inactive).

With `CC1=CC(=O)C=C/C1=C(/c1ccc(O)cc1C)c1ccccc1S(=O)(=O)O`, the inhibition was -1.47% (inactive). Consider `CC1=C/C(=C(\c2ccc(O)c(C)c2)c2ccccc2S(=O)(=O)O)C=CC1=O`, for which the inhibition was 0.65% (inactive). For the same molecule, under setting [1], the inhibition was 3.04%. Regarding `Cc1cc(C(=O)CS(=O)(=O)c2ccccc2)cc(C)c1O`, the inhibition was -11.8% (inactive). Turning to `O=C(NC(=O)c1ccccc1)OCCN1C(=O)c2ccccc2C1=O`, the inhibition is -5.92% (inactive). On to `Cc1cc(S(=O)(=O)N2CCOCC2)ccc1OCC(=O)Nc1ccccc1C(F)(F)F`, for which the inhibition was -3.32% (inactive). Take `OCCNc1c2ccccc2nc2ccccc12`: the inhibition is -2.34% (inactive). Same read-out and setting: as for `OCCNc1nc2ccccc2nc1NCCO`, the figure is 15.3% (inactive); as for `CC#CCCc1nc2ccccc2c(=O)n1N`, -9.73% (inactive). On the same count and under the same terms, as for `COCCCNC(=O)CCc1nc(-c2ccccc2Cl)no1`, the figure is -2.35% (inactive); as for `O=C(O)COc1ccc(/C=N/NC(=O)c2cn(-c3ccccc3)nc2-c2ccccc2)cc1`, 5.65% (inactive); as for `CC(C)N1C(=O)CCN(C=O)c2ccccc21`, -9.31% (inactive). On the same count and under the same terms, in the case of `CCOc1ccc(C2C(C(=O)c3ccc(C)o3)=C(O)C(=O)N2c2nc(C)c(C(=O)OC)s2)cc1` (stereo not given) it was 10.7% (inactive); in that of `CCOC(=O)c1sc(N2C(=O)C(O)=C(C(=O)c3ccco3)C2c2ccco2)nc1C` (stereo not given), -2.93% (inactive).

As for `CCOC(=O)c1sc(N2C(=O)C(O)=C(C(=O)c3ccco3)C2c2cccc([N+](=O)[O-])c2)nc1C` (stereo not given), the inhibition was -0.32% (inactive).

With `COC(=O)c1sc(N2C(=O)C(O)=C(C(=O)c3ccc(C)o3)C2c2ccc(F)cc2)nc1C` (stereo not given), the inhibition was -6.35% (inactive).

Take `COc1ccc(CC(=O)Nc2sc3c(c2C(N)=O)CCCC3)cc1`: the inhibition is -5.87% (inactive). Turning to `CCC(C)(C)NC(=O)Cn1c(-c2ccccc2)cc(C(C)=O)c1C`, the inhibition was 1.78% (inactive).

Turning to `O=C(CCN1N=C(c2ccccc2)CCC1=O)NCC1CCCO1` (stereo not given), the inhibition is 6.81% (inactive). On the same count and under the same terms, in the case of `Cc1nn(-c2ccc3ccccc3c2)c(=O)c2ccccc12` it was -4.49% (inactive); in that of `CSc1nnc(-c2ccccc2N=Cc2c(C)[nH]n(-c3ccccc3)c2=O)c(=O)[nH]1`, 11.5% (inactive); in that of `Cc1ccc2nc(N3C(=O)C(O)=C(C(=O)c4ccco4)C3c3ccc(C)o3)sc2c1` (stereo not given), -8.15% (inactive). On to `Cc1ccc2nc(N3C(=O)C(O)=C(C(=O)c4ccc(C)o4)C3c3cccc(O)c3)sc2c1` (stereo not given), for which the inhibition was 0.73% (inactive). For `Cc1ccc2nc(N3C(=O)C(O)=C(C(=O)c4ccco4)C3c3ccc(O)cc3)sc2c1` (stereo not given), the inhibition was 3.66% (inactive). Still for that read-out and setting: as for `Cc1cc(C)c2nc(N3C(=O)C(O)=C(C(=O)c4ccco4)C3c3ccco3)sc2c1` (stereo not given), the figure is 1.47% (inactive); as for `Cc1nn(CCCC(=O)NCc2ccccc2)c(C)c1[N+](=O)[O-]`, -1.91% (inactive); as for `CCCn1c(N)c(N(CCOC)C(=O)c2ccc([N+](=O)[O-])c(C)c2)c(=O)[nH]c1=O`, -3.56% (inactive).

For the molecule `COc1ccc(S(=O)(=O)N2CCN(C(=O)Cc3cccs3)CC2)cc1`, the inhibition is -2.65% (inactive).

Take `CC(C)c1nc2ccc(NC(=O)C3CCCCC3)cc2[nH]1`: the inhibition was 4.05% (inactive). Still for that read-out and setting: as for `O=C(C1=C(O)C(=O)N(CCN2CCOCC2)C1c1ccco1)c1cc2ccccc2o1` (stereo not given), the figure is -8.02% (inactive). Take `CC(/C=N/n1c(-c2ccco2)n[nH]c1=S)=C\c1ccccc1`: the inhibition was 1.83% (inactive).

With `CC(=C/c1ccccc1)/C=N/n1c(-c2ccco2)n[nH]c1=S`, the inhibition is -1.88% (inactive). Under setting [1], the inhibition stood at 2.73%. On to `Cc1ccc(C(=O)O)cc1NC(=O)c1ccc2c(c1)C(=O)N(c1ccc([N+](=O)[O-])cc1)C2=O`, for which the inhibition was -4.57% (inactive). As to `O=C(Nc1ccccc1C(=O)O)c1ccc2c(c1)C(=O)N(c1cccc([N+](=O)[O-])c1)C2=O`, the inhibition was 17.6% (inactive). On to `Cc1cc(C(=O)CSc2nnc(N)s2)c(C)n1Cc1ccco1`, for which the inhibition is -12.5% (inactive). Consider `COc1ccc(N2C(=O)C(Cl)=C(N3CCCC3)C2=O)cc1`, for which the inhibition is -10.6% (inactive). For `COc1ccccc1N1C(=O)C(Cl)=C(N2CCCC2)C1=O`, the inhibition was -1.98% (inactive). Moreover, under setting [1], the inhibition was determined as 0.315%. `COc1ccc(N2C(=O)C(Cl)=C(N3CCN(Cc4ccccc4)CC3)C2=O)cc1`: the inhibition is -1.61% (inactive). As for `CCc1ccc(N2C(=O)C(Cl)=C(N3CCCCCC3)C2=O)cc1`, the inhibition was -5.23% (inactive). In the case of `CCOc1ccc(N2C(=O)c3ccccc3C2=O)cc1`, the inhibition is 1.62% (inactive). As to `COc1ccc(OC)c(N2C(=O)C(Cl)=C(N3CCCCC3)C2=O)c1`, the inhibition was 0.68% (inactive). On the same count and under the same terms, in the case of `CCc1ccc(N2CCN(C(=O)N3CCOCC3)CC2)cc1` it was -8.84% (inactive); in that of `CCOc1ccc(N2C(=O)CC(N3CCOCC3)C2=O)cc1` (stereo not given), -2.04% (inactive); in that of `COc1cccc(-c2nc3ccc(C(=O)N4CCCC(O)C4)cc3o2)c1` (stereo not given), -1.93% (inactive). Regarding `CSc1ccc(CN(C)C(=O)c2ccc(S(=O)(=O)Nc3c(C)n(C)n(-c4ccccc4)c3=O)cc2)cc1`, the inhibition was -9.48% (inactive). On to `CCOC(=O)CSc1nnnn1-c1cc(OC)ccc1OC`, for which the inhibition was -2.05% (inactive). For the molecule `C=CC[C@H](CC(=O)NCCO)C(=O)NCCOC(=O)[C@@H](CC=C)Cc1ccc(F)cc1`, the inhibition is -5.62% (inactive). As to `CCCNC(=O)N1C2=NC(C(=O)OC)=C(C(=O)OC)[C@@H]3N(Cc4ccccc4)c4ccccc4[C@]23C[C@H]1CO`, the inhibition was -2.73% (inactive).

Consider `CCCC1Nc2ccc(C(=O)O)cc2C2C=CCC12` (stereo not given), for which the inhibition is 11.1% (inactive). On the same count and under the same terms, as for `CCOC(=O)C1Nc2ccc(C)cc2C2C=CCC12` (stereo not given), the figure is 8.8% (inactive). Consider `CC(C)CNC(=O)C1Nc2ccc(C(F)(F)F)cc2C2C=CCC12` (stereo not given), for which the inhibition is 2.4% (inactive).

Consider `O=C(O)c1ccc2c(c1)C1C=CCC1C(c1ccncc1)N2` (stereo not given), for which the inhibition was -11.1% (inactive).

On to `O=C(O)C1Nc2ccc(Br)cc2C2C=CCC12` (stereo not given), for which the inhibition was 55.7% (inactive). For `CC(=O)c1ccc2c(c1)C1C=CCC1C(c1ccncc1)N2` (stereo not given), the inhibition was 50.2% (inactive). With `CCOC(=O)C1Nc2ccc(Br)cc2C2C=CCC12` (stereo not given), the inhibition is 5.02% (inactive). As to `CCOC(=O)c1ccc2c(c1)C1C=CCC1C(C(=O)OCC)N2` (stereo not given), the inhibition is 10.8% (inactive).
